Measurements reported in the supplement of paper PMC10849652.
The full data set covers some 7,900 targets. This sample favours those with a hit. About 0.6% of all pairs of compound and target were hits. A number with no mark means an inactive call.

Experiments:
Experiment in all cases: log2 fold change, soluble protein after heating vs DMSO (PISA); higher = thermal stabilisation; K562 cells, 10 uM, 30 min; active = over 0.2 and 3.5 SD of the protein, either way, in both replicates (recomputed)
[1] = compound: COC1=CC=C(C=C1)CN2C=CC3=C2C=C(C=C3)C(=O)NO
In short: (§1)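 Values are thermal stability changes relative to control samples and are taken from duplicates. They are stated as log2 fold changes. Before quantification by TMTpro 16plex LC-MS/MS with equalised channel sums, K562 cells at 2×10^6 cells/mL were treated with 10 μM compound for 30 min, heated in aliquots for 3 min across 48°C-58°C, pooled, extracted in PBS with 0.5% NP-40 at 4°C, and centrifuged at 21,000xg for 90 min to give the soluble supernatant.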

filanesib = compound: CON(C)C(=O)N1N=C(c2cc(F)ccc2F)S[C@@]1(CCCN)c1ccccc1 [filanesib]
In short: as §1

zotarolimus = compound: CO[C@H]1C[C@@H]2CC[C@@H](C)[C@@](O)(O2)C(=O)C(=O)N2CCCC[C@H]2C(=O)O[C@H]([C@H](C)C[C@@H]2CC[C@H](n3cnnn3)[C@H](OC)C2)CC(=O)[C@H](C)/C=C(\C)[C@@H](O)[C@@H](OC)C(=O)[C@H](C)C[C@H](C)/C=C/C=C/C=C/1C [zotarolimus]
In short: as §1

idasanutlin = compound: COc1cc(C(=O)O)ccc1NC(=O)[C@@H]1N[C@@H](CC(C)(C)C)[C@](C#N)(c2ccc(Cl)cc2F)[C@H]1c1cccc(Cl)c1F [idasanutlin]
In short: as §1

alisertib = compound: COc1cc(Nc2ncc3c(n2)-c2ccc(Cl)cc2C(c2c(F)cccc2OC)=NC3)ccc1C(=O)O [alisertib]
In short: as §1

[2] = compound: COc1cc2nc(-c3cc(F)ccc3O)nc(N[C@@H]3CNC[C@H]3C(C)(C)O)c2cc1OC
In short: as §1

gefitinib = compound: COc1cc2ncnc(Nc3ccc(F)c(Cl)c3)c2cc1OCCCN1CCOCC1 [gefitinib]
In short: as §1

[3] = compound: COc1cccc2cc(-c3nc([C@H]4CC[C@H](C(=O)O)CC4)n4ncnc(N)c34)[nH]c12
In short: as §1

lapatinib = compound: CS(=O)(=O)CCNCc1ccc(-c2ccc3ncnc(Nc4ccc(OCc5cccc(F)c5)c(Cl)c4)c3c2)o1 [lapatinib]
In short: as §1

pictilisib = compound: CS(=O)(=O)N1CCN(Cc2cc3nc(-c4cccc5[nH]ncc45)nc(N4CCOCC4)c3s2)CC1 [pictilisib]
In short: as §1

[4] = compound: CS(=O)(=O)c1ccc(-c2cnc(N)c(C(=O)Nc3ccccc3)n2)cc1
In short: as §1

crizotinib = compound: C[C@@H](Oc1cc(-c2cnn(C3CCNCC3)c2)cnc1N)c1c(Cl)ccc(F)c1Cl [crizotinib]
In short: as §1

[5] = compound: C[C@@H]1COCCN1C2=NC(=NC(=C2)C3(CC3)S(=O)(=O)C)C4=C5C=CNC5=CC=C4
In short: as §1

[6] = compound: C[C@H](C1=CC=C(C=C1)C(=O)NC2=C3C=CNC3=NC=C2)N
In short: as §1

duvelisib = compound: C[C@H](Nc1ncnc2nc[nH]c12)c1cc2cccc(Cl)c2c(=O)n1-c1ccccc1 [duvelisib]
In short: as §1

gandotinib = compound: Cc1cc(Nc2cc(CN3CCOCC3)c3nc(C)c(Cc4ccc(Cl)cc4F)n3n2)n[nH]1 [gandotinib]
In short: as §1

tozasertib = compound: Cc1cc(Nc2cc(N3CCN(C)CC3)nc(Sc3ccc(NC(=O)C4CC4)cc3)n2)n[nH]1 [tozasertib]
In short: as §1

[7] = compound: Cc1cc(SCc2sc(-c3ccc(C(F)(F)F)cc3)nc2C)ccc1OCC(=O)O
In short: as §1

doramapimod = compound: Cc1ccc(-n2nc(C(C)(C)C)cc2NC(=O)Nc2ccc(OCCN3CCOCC3)c3ccccc23)cc1 [doramapimod]
In short: as §1

ispinesib = compound: Cc1ccc(C(=O)N(CCCN)[C@@H](c2nc3cc(Cl)ccc3c(=O)n2Cc2ccccc2)C(C)C)cc1 [ispinesib]
In short: as §1

Sequence of UniProt P52306 (P52306 whole entry, looked up): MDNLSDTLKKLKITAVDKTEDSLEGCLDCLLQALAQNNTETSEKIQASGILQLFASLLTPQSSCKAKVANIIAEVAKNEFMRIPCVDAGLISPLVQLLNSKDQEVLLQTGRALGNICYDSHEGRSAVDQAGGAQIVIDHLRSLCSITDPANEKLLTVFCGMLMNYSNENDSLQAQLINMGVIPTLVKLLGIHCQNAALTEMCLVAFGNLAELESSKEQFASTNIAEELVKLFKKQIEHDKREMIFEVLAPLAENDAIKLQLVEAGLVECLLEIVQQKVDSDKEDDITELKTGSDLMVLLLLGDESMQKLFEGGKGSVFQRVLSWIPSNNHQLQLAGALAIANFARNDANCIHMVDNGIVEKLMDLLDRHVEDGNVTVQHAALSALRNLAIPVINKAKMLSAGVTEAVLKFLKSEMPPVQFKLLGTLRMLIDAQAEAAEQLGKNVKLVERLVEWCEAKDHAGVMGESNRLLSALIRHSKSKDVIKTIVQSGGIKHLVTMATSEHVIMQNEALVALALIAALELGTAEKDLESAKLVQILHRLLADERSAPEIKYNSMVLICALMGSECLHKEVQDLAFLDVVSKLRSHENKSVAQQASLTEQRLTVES
Sequence of UniProt Q9UBS8 (Q9UBS8 whole entry, looked up): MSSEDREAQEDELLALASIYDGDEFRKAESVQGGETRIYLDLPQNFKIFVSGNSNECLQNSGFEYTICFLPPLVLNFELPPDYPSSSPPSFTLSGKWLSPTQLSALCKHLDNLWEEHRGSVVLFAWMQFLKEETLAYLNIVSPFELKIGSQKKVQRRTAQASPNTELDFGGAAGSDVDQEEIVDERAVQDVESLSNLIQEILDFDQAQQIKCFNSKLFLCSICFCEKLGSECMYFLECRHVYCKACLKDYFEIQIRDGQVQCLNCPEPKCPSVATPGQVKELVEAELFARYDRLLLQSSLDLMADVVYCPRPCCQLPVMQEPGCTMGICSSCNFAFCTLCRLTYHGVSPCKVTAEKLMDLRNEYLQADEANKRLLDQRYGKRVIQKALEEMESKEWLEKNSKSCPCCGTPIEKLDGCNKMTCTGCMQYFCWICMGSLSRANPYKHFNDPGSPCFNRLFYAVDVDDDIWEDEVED
Sequence of UniProt P54136 (P54136 whole entry, looked up): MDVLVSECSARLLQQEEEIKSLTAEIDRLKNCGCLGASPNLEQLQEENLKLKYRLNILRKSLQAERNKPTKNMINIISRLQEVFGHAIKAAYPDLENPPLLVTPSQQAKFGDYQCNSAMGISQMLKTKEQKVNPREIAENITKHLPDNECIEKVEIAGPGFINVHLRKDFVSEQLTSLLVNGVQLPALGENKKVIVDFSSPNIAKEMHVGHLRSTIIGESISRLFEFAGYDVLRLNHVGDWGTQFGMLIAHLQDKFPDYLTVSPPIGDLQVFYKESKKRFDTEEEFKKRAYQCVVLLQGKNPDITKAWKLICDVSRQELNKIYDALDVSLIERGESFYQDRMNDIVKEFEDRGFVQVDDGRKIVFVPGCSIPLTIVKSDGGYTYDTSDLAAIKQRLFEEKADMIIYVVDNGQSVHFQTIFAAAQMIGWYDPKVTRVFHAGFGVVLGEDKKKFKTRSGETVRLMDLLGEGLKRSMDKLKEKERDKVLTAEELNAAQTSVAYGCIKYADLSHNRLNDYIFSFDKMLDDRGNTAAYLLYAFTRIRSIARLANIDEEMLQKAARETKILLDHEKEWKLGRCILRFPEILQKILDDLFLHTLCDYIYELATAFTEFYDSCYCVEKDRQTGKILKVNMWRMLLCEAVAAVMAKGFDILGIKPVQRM
Sequence of UniProt P46063 (P46063 whole entry, looked up): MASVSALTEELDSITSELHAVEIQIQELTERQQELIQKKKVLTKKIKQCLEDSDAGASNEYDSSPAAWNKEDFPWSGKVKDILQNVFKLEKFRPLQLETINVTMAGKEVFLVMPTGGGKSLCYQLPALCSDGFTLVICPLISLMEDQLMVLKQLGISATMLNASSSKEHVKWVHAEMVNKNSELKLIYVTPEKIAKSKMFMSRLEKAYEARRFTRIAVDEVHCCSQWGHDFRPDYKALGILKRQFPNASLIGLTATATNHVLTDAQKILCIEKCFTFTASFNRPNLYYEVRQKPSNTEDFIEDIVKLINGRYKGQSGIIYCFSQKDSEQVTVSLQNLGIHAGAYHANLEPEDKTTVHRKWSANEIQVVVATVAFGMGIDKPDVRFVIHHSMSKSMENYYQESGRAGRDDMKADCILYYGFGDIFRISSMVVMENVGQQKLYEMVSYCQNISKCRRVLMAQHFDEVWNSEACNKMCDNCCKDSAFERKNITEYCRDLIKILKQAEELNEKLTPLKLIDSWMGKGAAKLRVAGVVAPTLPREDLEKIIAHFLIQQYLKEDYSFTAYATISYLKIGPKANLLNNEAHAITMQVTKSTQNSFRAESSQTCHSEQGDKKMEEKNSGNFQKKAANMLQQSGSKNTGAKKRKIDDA
Sequence of UniProt Q53H47 (Q53H47 whole entry, looked up): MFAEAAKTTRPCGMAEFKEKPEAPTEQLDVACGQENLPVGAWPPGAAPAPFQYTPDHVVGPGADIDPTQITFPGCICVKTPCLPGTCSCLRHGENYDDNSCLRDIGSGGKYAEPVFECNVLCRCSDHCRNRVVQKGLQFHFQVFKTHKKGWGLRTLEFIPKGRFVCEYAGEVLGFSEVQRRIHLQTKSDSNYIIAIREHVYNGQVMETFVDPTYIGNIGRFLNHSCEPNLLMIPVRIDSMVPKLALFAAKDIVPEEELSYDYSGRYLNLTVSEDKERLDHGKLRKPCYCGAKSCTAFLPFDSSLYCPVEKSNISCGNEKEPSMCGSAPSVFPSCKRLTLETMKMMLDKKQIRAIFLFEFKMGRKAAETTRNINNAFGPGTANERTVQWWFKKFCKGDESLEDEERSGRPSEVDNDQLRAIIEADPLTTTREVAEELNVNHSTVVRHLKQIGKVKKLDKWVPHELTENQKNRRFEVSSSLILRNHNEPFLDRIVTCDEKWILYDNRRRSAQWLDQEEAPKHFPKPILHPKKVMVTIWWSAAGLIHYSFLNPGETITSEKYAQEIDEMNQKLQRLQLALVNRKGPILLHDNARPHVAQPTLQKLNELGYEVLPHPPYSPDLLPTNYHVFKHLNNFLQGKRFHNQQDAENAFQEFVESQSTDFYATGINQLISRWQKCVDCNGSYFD
Sequence of UniProt Q15436 (Q15436 whole entry, looked up): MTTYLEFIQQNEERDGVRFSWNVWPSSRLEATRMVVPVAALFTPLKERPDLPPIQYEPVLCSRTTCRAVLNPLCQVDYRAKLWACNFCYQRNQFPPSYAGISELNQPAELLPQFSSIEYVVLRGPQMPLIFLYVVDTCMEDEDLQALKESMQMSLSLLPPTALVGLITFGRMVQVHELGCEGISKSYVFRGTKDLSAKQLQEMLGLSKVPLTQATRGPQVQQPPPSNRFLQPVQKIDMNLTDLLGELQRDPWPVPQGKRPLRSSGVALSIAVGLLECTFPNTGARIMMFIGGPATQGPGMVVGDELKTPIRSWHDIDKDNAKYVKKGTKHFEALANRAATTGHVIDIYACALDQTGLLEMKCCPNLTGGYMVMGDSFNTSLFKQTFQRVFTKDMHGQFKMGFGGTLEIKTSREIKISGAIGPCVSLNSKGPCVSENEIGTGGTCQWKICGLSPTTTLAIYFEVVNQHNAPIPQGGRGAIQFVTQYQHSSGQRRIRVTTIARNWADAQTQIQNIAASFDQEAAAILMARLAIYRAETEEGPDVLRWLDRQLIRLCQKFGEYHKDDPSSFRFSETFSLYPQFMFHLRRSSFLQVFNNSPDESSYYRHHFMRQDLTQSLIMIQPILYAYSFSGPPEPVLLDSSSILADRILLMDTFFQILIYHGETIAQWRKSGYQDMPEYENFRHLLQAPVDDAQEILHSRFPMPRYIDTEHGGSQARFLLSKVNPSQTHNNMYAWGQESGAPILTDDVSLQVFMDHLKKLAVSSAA

Target	log2 fold change [1]	log2 fold change (filanesib)	log2 fold change (zotarolimus)	log2 fold change (idasanutlin)	log2 fold change (alisertib)	log2 fold change [2]	log2 fold change (gefitinib)	log2 fold change [3]	log2 fold change (lapatinib)	log2 fold change (pictilisib)	log2 fold change [4]	log2 fold change (crizotinib)	log2 fold change [5]	log2 fold change [6]	log2 fold change (duvelisib)	log2 fold change (gandotinib)	log2 fold change (tozasertib)	log2 fold change [7]	log2 fold change (doramapimod)	log2 fold change (ispinesib)
RECQL (UniProt P46063)	0.022	-0.091	0.035	-0.056	-0.061	-0.038	-0.004	0.031	0.043	0.024	0.031	0.033	0.112	-0.082	0.051	-0.057	0.001	0.003	-0.011	0.056
RARS (UniProt P54136)	-0.045	0.079	0.049	0.052	-0.059	-0.032	-0.025	-0.203	-0.008	-0.07	-0.001	-0.266	-0.099	0.373	-0.069	0.018	-0.028	0.132	0.184	-0.398 (active)
RPS3 (UniProt P23396)	-0.093	0.102	-0.023	0.055	-0.05	-0.027	-0.056	-0.149	0.053	-0.059	-0.07	0.025	-0.258	0.203	-0.06	0.134	0.022	0.045	0.077	-0.127
RPL38 (UniProt P63173)	-0.109	0	-0.007	0.055	-0.064	0.061	-0.074	-0.171	0.05	-0.053	-0.039	-0.069	-0.258 (active)	0.077	-0.064	0.144	-0.017	-0.008	0.017	-0.093
RAP1GDS1 isoform 5 (UniProt P52306)	-0.026	-0.019	0.022	-0.023	-0.041	-0.025	0.066	-0.072	0.091	0.015	0.061	-0.062	0.08	0.009	-0.009	-0.066	0.079	0.036	-0.014	-0.096
RNF14 (UniProt Q9UBS8)	0.034	-0.093	0.018	0.043	-0.035	-0.038	0.003	-0.048	0.006	0.045	0.034	0.014	0.081	-0.053	0.031	0.001	0.058	0.041	-0.025	-0.032
SEC23A (UniProt Q15436)	0.024	0.013	0.025	-0.026	-0.027	0.043	0.007	0.01	-0.045	0.049	0.001	-0.016	0.061	-0.102	0.017	-0.109	0.021	0.03	-0.092	0.023
SETMAR (UniProt Q53H47)	-0.135	-0.065	0.048	-0.037	0.014	-0.002	-0.044	0.004	0.018	-0.009	0.077	0.036	-0.028	0.134	-0.004	-0.129	-0.061	0.003	0.024	0.164
